Reference: PubChem BioAssay (EPA / NIEHS)
Results filed as inconclusive are left out. The source made the active and inactive calls. Rule for the calls: active = hit-call score of the fitted dose curve at least 0.9, where 1 is the maximum; inconclusive = response in the unintended direction; inactive = score below 0.9.

Legend:
[1] = TOX21_p53_BLA_p2_viability: Viability Assessment in the Tox21 HCT-116 p53 Agonism Beta-lactamase Assay, Phase 2 (AID 2283591);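 note: compound exposure lasted 16 h at 37 °C; actives lower the ATP signal meaning cytotoxicity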
Summary of the method: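 HCT116 p53-bla cells, 4000/well, dosed after 5 h plating (217-fold dilution of DMSO stocks) and incubated 16 h at 37C. Viability taken as cellular ATP by CellTiter-Glo luminescence after 30 min RT; signal loss marks cytotoxicity.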

[2] = target: Cellular tumor antigen p53 (Homo sapiens) (UniProt P04637); test: TOX21_p53_BLA_p2_ratio: Tox21 HCT-116 p53 Agonism Beta-lactamase Assay, Ratio, Phase 2 (AID 2283592)
Summary of the method: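 Human colon HCT116 cells with an inducible p53 beta-lactamase reporter are exposed to test chemicals for 16 h at 37C. Reporter induction is read as the 460/530 nm emission ratio after CCF4-AM loading, normalized to DMSO.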

[3] = TOX21_p53_BLA_p3_viability: Viability Assessment in the Tox21 HCT-116 p53 Agonism Beta-lactamase Assay, Phase 3 (AID 2283593);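 note: cells exposed to compound for 16 h before reading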
Summary of the method: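 HCT116 cells, 4000/well, dosed 5 h after plating by pin transfer (217-fold dilution from DMSO stock) and incubated 16 h at 37C, 5% CO2. Viability read as ATP luminescence with CellTiter-Glo after 30 min at room temperature.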

[4] = target: Cellular tumor antigen p53 (Homo sapiens) (UniProt P04637); test: TOX21_p53_BLA_p3_ratio: Tox21 HCT-116 p53 Agonism Beta-lactamase Assay, Ratio, Phase 3 (AID 2283596)
Summary of the method: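 HCT116 p53-bla cells (4000/well) given compound in DMSO (217-fold dilution) after 5 h, incubated 16 h at 37C. CCF4-AM substrate 2 h at room temperature; 460/530 nm emission ratio, gain fitted against DMSO.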

[5] = target: Cellular tumor antigen p53 (Homo sapiens) (UniProt P04637); test: TOX21_p53_BLA_p5_ratio: Tox21 HCT-116 p53 Agonism Beta-lactamase Assay, Ratio, Phase 5 (AID 2283599)
Summary of the method: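 HCT-116 p53-bla cells (4000/well) plated 5 h, dosed with compound (217-fold DMSO dilution) for 16 h at 37 C; CCF4-AM substrate 2 h at room temperature. Activity is the 460/530 nm emission ratio (405 nm excitation), fitted in gain-of-signal direction versus DMSO.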

[6] = TOX21_p53_BLA_p5_viability: Viability Assessment in the Tox21 HCT-116 p53 Agonism Beta-lactamase Assay, Phase 5 (AID 2283600)
Summary of the method: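 Seeded cells (4000/well) settle 5 h before compound addition. Plates then incubate 16 h at 37C, receive FRET substrate for 2 h, and finally CellTiter-Glo, with luminescence measured after a 30 min room-temperature incubation.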

[7] = target: Cellular tumor antigen p53 (Homo sapiens) (UniProt P04637); test: TOX21_p53_BLA_p4_ratio: Tox21 HCT-116 p53 Agonism Beta-lactamase Assay, Ratio, Phase 4 (AID 2283601)
Summary of the method: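 HCT-116 p53 beta-lactamase reporter cells (4000/well) preincubated 5 h, then compound (217-fold dilution of DMSO stock) for 16 h at 37C. CCF4-AM substrate added 2 h at room temperature; 460/530 nm emission ratio fitted upward versus DMSO.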

Measured: AC50

Sequence of Cellular tumor antigen p53 (Homo sapiens) (P04637 whole entry, looked up): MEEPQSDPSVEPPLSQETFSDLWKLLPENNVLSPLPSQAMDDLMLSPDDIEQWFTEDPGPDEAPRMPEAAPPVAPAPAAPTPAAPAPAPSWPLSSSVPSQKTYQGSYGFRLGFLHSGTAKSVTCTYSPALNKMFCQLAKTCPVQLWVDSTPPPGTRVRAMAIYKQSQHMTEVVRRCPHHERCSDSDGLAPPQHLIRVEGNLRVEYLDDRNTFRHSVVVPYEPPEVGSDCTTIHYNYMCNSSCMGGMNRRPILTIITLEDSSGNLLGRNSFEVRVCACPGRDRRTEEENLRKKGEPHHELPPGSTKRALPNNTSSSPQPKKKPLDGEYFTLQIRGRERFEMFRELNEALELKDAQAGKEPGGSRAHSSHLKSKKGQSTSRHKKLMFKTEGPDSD

NC(=O)CS(=O)C(c1ccccc1)c1ccccc1 (stereo not given)
not listed: [7]
inactive: all other assays above

COC(=O)C(c1ccccc1)C1CCCCN1 (stereo not given)
not listed: [6]
inactive: all other assays above

CCNC1(c2cccs2)CCCCC1=O (stereo not given)
not listed: [6] | [7]
inactive: all other assays above

O=C(Nc1ccccc1)N(Cc1ccc(Cl)cc1)C1CCCC1
inactive: all assays above

Oc1c(Cl)c(Cl)cc(Cl)c1Cl
inactive: [1] | [3]
active: [2] 12.2 µM | [4] 13.4 µM | [5] 18.7 µM | [7] 22.6 µM
